This note sets out measurements from PubChem BioAssay AID623868 (Vanderbilt High Throughput Screening Facility, 2012).

Hit rate of the full screen: of about 2,100 compounds, about 760 (36%) were called active.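 How the source made its calls: active means thallium-flux fluorescence traces judged by eye to show enhanced or reduced glutamate response, manual score 1 or -1, so both directions (some results past the limit were not filed as active); inactive means the rest, including fluorescent or raised-baseline compounds.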 A selection follows.

The nature of this test: thallium influx changes without GIRK channels – cell-based, HEK-293 rmGlu8, no GIRK, thallium flux, counter-screen for GIRK activator project, confirmation (AID 623868).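 Further: extra codes mark interference with 3 for fluorescent and 4 for baseline rise.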 The following applies: thallium flux fluorescence, at 10 µM, actives lie on both sides, codes: 1 enhancer, -1 blocker, 0 none, thallium stimulus containing EC20 glutamate.
Consider `O=C1C2C3C=CC(C3)C2C(=O)N1/N=C/c1cn(Cc2ccccc2)c2ccccc12` (stereo unspecified), for which the manual score was 0 (inactive).
Take `C/C(=N\NC(=O)c1ccccc1O)c1ccc(Br)s1`: the manual score is 1 (active).
With `CCCn1c(=N)n(CCOc2ccc(OC)cc2)c2ccccc21`, the manual score was 0 (inactive).
Under `O=C(N/N=C/c1c(Cl)cccc1Cl)c1cccc(F)c1` stands 0 (inactive); under `CCn1nc(C(=O)OCC(=O)c2c[nH]c3ccccc23)c2ccccc2c1=O`, -1 (active).
Under `CC(C)(C)c1ccc(OCCON2C(=O)CCC2=O)c(Cl)c1` stands 0 (inactive); under `CC(C)CN(C(=O)COC(=O)Cc1n[nH]c(=O)c2ccccc12)C1CCS(=O)(=O)C1` (stereo unspecified), 0 (inactive).
With `N#C/C(=C/c1ccc(N2CCOCC2)o1)c1nc2ccccc2[nH]1`, the manual score was 3 (inactive).
Under `CCNc1ccc2noc3c2c1C(=O)c1ccccc1-3` stands 0 (inactive).
To `Clc1ccc(OCCn2ccnc2)c(Cl)c1` belongs 0 (inactive); to `CCOC(=O)Cn1c(=O)oc2cc(S(=O)(=O)Nc3ccc(N(CC)CC)cc3C)ccc21`, 0 (inactive); to `Cc1cc(NC(=O)c2ccccc2Oc2ccccc2)no1`, -1 (active).
For `O=C1CN(C(=O)CSc2nc3ccccc3c(=O)n2Cc2ccc(F)cc2)c2ccccc2N1`, the manual score was 1 (active).
To `CCn1c(-c2cc(-c3cccc(OC)c3)nc3ccccc23)n[nH]c1=S` belongs 0.5 (inactive); to `COCCNC(=O)CCCCCn1c(=S)[nH]c2ccccc2c1=O`, 0 (inactive).
To `CNC(=O)c1ccc2nc(NC(C)=O)sc2c1` belongs 0 (inactive); to `O=C(NC(=S)NC1CCCCCC1)c1cncc(Br)c1`, 1 (active); to `Cc1ccc(N(C(=O)CCC(=O)Nc2cc(C)on2)C(C(=O)NC2CCCC2)c2cccs2)cc1` (stereo unspecified), 0 (inactive).
To `COc1ccc(-c2c(S(=O)(=O)c3ccccc3)cnn2-c2ccccc2)cc1` belongs 0 (inactive).
`CCN(CC)C(=S)SCC(=O)Nc1nc(=O)c2ccccc2s1`: the manual score was 1 (active).
To `CC1CN(C(=O)C2CCCCC2)C(C)CN1C(=O)C1CCCCC1` (stereo unspecified) belongs 0 (inactive); to `CCCc1cc(-c2n[nH]c(=S)n2C(C)c2ccccc2)cs1` (stereo unspecified), 0 (inactive).
Turning to `COc1cc(NC(=O)CCn2c(=O)[nH]c3ccsc3c2=O)cc(OC)c1`, the manual score is 0 (inactive).
Under `Cc1ccc(NC(=S)NNc2ncc(C(F)(F)F)cc2Cl)c(C)c1` stands 1 (active); under `CCOC(=O)CSc1nc2c(sc(=S)n2-c2ccccc2OC)c(=O)n1Cc1ccco1`, -0.5 (inactive); under `CSc1nc2ccccc2cc1/C=C(\C#N)c1cccc(C)c1`, 0 (inactive).
Under `Cc1ccc(S(=O)(=O)c2c(C)cc(C)nc2Cl)c(C)c1` stands 0 (inactive); under `O=C(C1CCN(c2ncnc3c2sc2cccc(F)c23)CC1)N1CCOCC1`, -0.5 (inactive).
Under `S=c1[nH]nc(COc2ccccc2)n1C1CCCCC1` stands 1 (active); under `Cc1ncoc1C(=O)Nc1ccc(Oc2ccccc2)cc1`, 0 (inactive).
Consider `Cn1c(N2CCCC2)nc2c1c(=O)n(Cc1ccc(Cl)cc1)c(=O)n2C`, for which the manual score is 0 (inactive).
Under `CCn1c(SCC(=O)Nc2oc(-c3ccccc3)c(-c3ccccc3)c2C#N)nnc1-c1ccco1` stands 0 (inactive); under `CC1(C)CC(=S)Nc2ccccc2S1`, 1 (active); under `Cc1cc(C)c2nc(NC(=O)c3cc(C)on3)sc2c1`, 1 (active).
To `O=C(NC(=S)N1CCN(Cc2ccccc2)CC1)c1ccccc1` belongs 1 (active).
To `CC1CCN(C(=S)NC(=O)c2ccccc2)CC1` belongs 0.5 (inactive).
For the compound `O=C(NC(=S)N1CCCc2ccccc21)c1ccccc1`, the manual score was 1 (active).
To `CCOC(=O)CSC1=C(C#N)C(=O)NC(c2ccc(OC)c(OC)c2)S1` (stereo unspecified) belongs 0 (inactive).
Turning to `O=C(/C=C/c1ccccc1)NC(NC(=S)Nc1cccc(O)c1)C(Cl)(Cl)Cl` (stereo unspecified), the manual score was 3 (inactive).
With `COc1ccc(NC(=O)NC(C)c2ccncc2)cc1OC` (stereo unspecified), the manual score is 0 (inactive).
Under `O=C(CN1C(=O)/C(=C/c2ccccc2F)Oc2ccccc21)N1CCN(c2ccccn2)CC1` stands 0 (inactive); under `O=C(c1ccc2nccnc2c1)N1CCN(Cc2ccc3c(c2)OCO3)CC1`, 0 (inactive); under `CCCn1c(=O)c2ccccc2n2c(SCC(=O)N3CCc4ccccc4C3)nnc12`, -1 (active).
Under `Cc1cc(NC(=O)Nc2ccccc2)n(-c2ccccc2)n1` stands 0 (inactive).
To `O=C(Nc1nnc(-c2ccc(Cl)cc2)o1)c1nc2ccccc2s1` belongs 1 (active); to `Cc1nc2nc(Cc3ccccc3)[nH]n2c(=O)c1Cc1ccccc1`, 0 (inactive); to `CCN(CC)CCN1C(=O)c2oc3ccccc3c(=O)c2C1c1ccc(F)cc1` (stereo unspecified), 0 (inactive).
Consider `CCCCN(C)S(=O)(=O)c1ccc(C(=O)Nc2nnc(-c3cccs3)o2)cc1`, for which the manual score is 1 (active).
Under `COc1ccc(C(C)n2c(C)c3c(C)nnc(C)c3c2C)cc1` (stereo unspecified) stands 0 (inactive); under `O=C1Nc2ccccc2C12OCC1(CO2)COC2(OC1)C(=O)Nc1ccccc12` (stereo unspecified), 0 (inactive).
Under `O=c1c(-c2ccccc2)nc(-c2ccccc2)cn1O` stands 1 (active).
Take `Cc1ccc(NC(=S)N/N=C/c2c(Cl)cccc2Cl)c(C)c1`: the manual score is 1 (active).
To `Cc1ccc(-c2nnc(SCC(=O)Nc3cccc(C(=O)N4CCOCC4)c3)n2C)cc1` belongs 0 (inactive).
To `CN1CCN(CC(=O)N2c3ccccc3C(C)(c3ccccc3)CC2(C)C)CC1` (stereo unspecified) belongs 0 (inactive); to `CN(CC(=O)Nn1cnnc1)S(=O)(=O)c1ccc(Br)cc1`, 0 (inactive); to `C=CCn1c(=S)[nH]c2sc3c(c2c1=O)CCC3`, 1 (active).
For the compound `COC(=O)c1ccc2c(=O)n(C3CCCCC3)c(SCC#N)nc2c1`, the manual score is 0 (inactive).
On to `CC(C)CNC(=S)NC(=O)c1ccc(F)cc1`, for which the manual score was 1 (active).
To `CCOC(=O)C1CCN(C(=O)NC23CC4CC(CC(C4)C2)C3)CC1` belongs 0 (inactive); to `Cc1ccccc1/C=c1\s/c(=C\C(=O)C(C)(C)C)[nH]c1=O`, 0.5 (inactive); to `CC(C)(C)C1CCc2c(C(=O)N/N=C/c3cccs3)csc2C1` (stereo unspecified), 0 (inactive).
Under `COCCn1nnnc1C(c1ccccc1)N1CCN(c2ccccc2)CC1` (stereo unspecified) stands 0 (inactive).
To `O=C(NC(=S)Nc1ccc(N2CCCCC2)cc1)c1ccco1` belongs 1 (active); to `CC(C)(C)c1ccc(-c2n[nH]c(=S)n2C2CCCC2)cc1`, 1 (active); to `O=C(C[n+]1cc(-c2ccccc2)n2c1CCC2)OCc1ccccc1`, 0 (inactive).
As to `CCOc1ccccc1N1CCN(C(=S)NC(=O)C23CC4CC(CC(C4)C2)C3)CC1`, the manual score was 0.5 (inactive).
To `O=c1[nH]c(CS(=O)(=O)c2ccccc2)nc2ccccc12` belongs 0 (inactive); to `COC(=O)C1CCCN1C(=O)c1cccs1` (stereo unspecified), 0 (inactive); to `COc1ccc(C2CC(c3ccc(Cl)c(Cl)c3)Nc3nc(N)nn32)cc1` (stereo unspecified), 0 (inactive).
Under `Cc1ccc(C)c(NC(=S)N=Nc2c(O)n(C)c3ccc(S(=O)(=O)N4CCOCC4)cc23)c1` stands 1 (active); under `CCC(CC)c1nnc(NC(=O)c2ccc3ccccc3n2)s1`, 1 (active).
Under `CCCCN(C)CC(O)Cn1cc(/C=C/C(=O)c2cccs2)c2ccccc21` (stereo unspecified) stands 3 (inactive); under `CCOC(=O)Cc1csc(NC(=S)NC(=O)c2ccccc2C)n1`, 1 (active).
`CC(=O)c1cccc(NC(=O)C2CCCN2S(=O)(=O)c2cccc3cccnc23)c1` (stereo unspecified): the manual score is 0 (inactive).
To `CCC1=NN(C(=O)c2cccc(Br)c2)C(O)(c2ccc(Br)cc2)C1` (stereo unspecified) belongs 1 (active).
Under `Cc1ccccc1OCC(=O)Nc1ccccc1N1CCOCC1` stands -0.5 (inactive).
Under `COc1c(Cl)cc(Cl)cc1CNCCNCC(C)O` (stereo unspecified) stands 0 (inactive); under `COCCCN1C(=O)C(=O)/C(=C(/O)c2ccc(C)cc2)C1c1ccccc1` (stereo unspecified), -1 (active).
Regarding `CCc1cccc(NC(=O)CSC2=NS(=O)(=O)c3ccccc32)c1`, the manual score is 0 (inactive).
Under `COc1ccc(NC(=O)Nc2ccccc2C(=O)N2CCCC2)cc1` stands 0 (inactive); under `CC12CCC(C(=O)N(CSC(=S)N/N=C\c3ccccc3)C1=O)C2(C)C` (stereo unspecified), 1 (active); under `COC(=O)c1c(NS(=O)(=O)Cc2ccccc2)sc2c1CCCC2`, 1 (active).
To `COc1ccccc1C(=O)N1c2ccccc2Sc2ccccc21` belongs -1 (active); to `Cc1ccc(S(=O)(=O)n2cnc3cc([N+](=O)[O-])ccc32)cc1C`, 0 (inactive); to `COc1cc(OC)c(NC(=O)CCNC(=O)Cn2cnc3ccccc3c2=O)cc1Cl`, 0 (inactive).
To `CC(C)COc1ccc(Cc2cnc(N)nc2N)cc1` belongs 0 (inactive); to `Cc1ccc(C)c(OCC(O)CN2C(C)CCCC2C)c1` (stereo unspecified), 0 (inactive).
Turning to `Cc1ccc(OCC(O)Cn2c(=N)n(Cc3ccccc3)c3ccccc32)cc1` (stereo unspecified), the manual score is 0 (inactive).
Consider `O=C(/C=C/c1ccccc1)c1cc(Br)ccc(=O)c1O`, for which the manual score was 1 (active).
To `Nc1nc(Nc2ccccc2)nc(NCc2ccco2)c1[N+](=O)[O-]` belongs 0 (inactive); to `CC1CCC(n2c(=S)[nH]c3ccccc3c2=O)CC1` (stereo unspecified), 1 (active).
For `CC(NC(=O)C1CC=CCC1C(=O)O)C1CC2CCC1C2` (stereo unspecified), the manual score was 0 (inactive).
As for `CNC(=S)N=Nc1c(O)[nH]c2ccc(C(C)C)cc12`, the manual score is 1 (active).
Under `Cc1cccc(OCC(=O)NC(=S)Nc2ccccc2N2CCOCC2)c1` stands 0 (inactive); under `COc1ccc(-c2nc(C#N)c(NCCCN(C)C)o2)cc1OC`, 0 (inactive); under `CC(=O)c1ccc(OC(=O)N(c2ccccc2)c2ccccc2)cc1`, 0 (inactive).
To `CCOC(=O)c1cnn2c1[nH]c(=O)c1ccccc12` belongs 1 (active); to `O=C(Nc1ccc(Br)cc1)C1CCC(=O)N1Cc1ccccc1Cl` (stereo unspecified), 0 (inactive); to `O=C(NCCCCNC(=O)c1cccnc1)c1cccnc1`, 0 (inactive).
Under `Cc1ccccc1C(=O)Nc1nc(=S)ss1` stands 1 (active).
Take `C/C(=N\NC(=S)NCCc1ccccc1)c1ccc(C)cc1`: the manual score was 0 (inactive).
